Screening results as filed in PubChem.
A selection: hits, their analogues and other compounds. The true share with any hit is near 10%.
CtBP-E1A blk = CtBP/E1A binding inhibition; AlphaScreen GST-E1A/His-CtBP binding, 1536-well; stronger effect = lower value; activity change, % (concentration not given with the values); hit rate 0.49% among 340,000; AID 651724; in the data active = activity change below about -65%; inconclusive = mostly about -30% to -63%; also: % is scaled to controls: 0 for no effect and ±100 for the full control effect
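GST-E1A and His-tagged CtBP (125 nM each as 5X stock) were preincubated with pin-transferred compound for 2 h at 37 °C in the dark, then glutathione donor and nickel acceptor beads were added for 1 h before AlphaScreen reading.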
Six1-Eya2 inh = inhibitors of human Six1/Eya2 interaction | Q15475+O00167 | AlphaScreen GST-Six1/His-Eya2 binding, biochemical; stronger effect = lower value | activity change, % (test concentration not listed) | hit rate 0.56% among 360,000 | AID 651725; in the data active = activity change below about -65%; inconclusive = mostly about -30% to -63%; also: % is scaled to controls: 0 for no effect and ±100 for the full control effect
Target sequence (O00167 whole entry, looked up): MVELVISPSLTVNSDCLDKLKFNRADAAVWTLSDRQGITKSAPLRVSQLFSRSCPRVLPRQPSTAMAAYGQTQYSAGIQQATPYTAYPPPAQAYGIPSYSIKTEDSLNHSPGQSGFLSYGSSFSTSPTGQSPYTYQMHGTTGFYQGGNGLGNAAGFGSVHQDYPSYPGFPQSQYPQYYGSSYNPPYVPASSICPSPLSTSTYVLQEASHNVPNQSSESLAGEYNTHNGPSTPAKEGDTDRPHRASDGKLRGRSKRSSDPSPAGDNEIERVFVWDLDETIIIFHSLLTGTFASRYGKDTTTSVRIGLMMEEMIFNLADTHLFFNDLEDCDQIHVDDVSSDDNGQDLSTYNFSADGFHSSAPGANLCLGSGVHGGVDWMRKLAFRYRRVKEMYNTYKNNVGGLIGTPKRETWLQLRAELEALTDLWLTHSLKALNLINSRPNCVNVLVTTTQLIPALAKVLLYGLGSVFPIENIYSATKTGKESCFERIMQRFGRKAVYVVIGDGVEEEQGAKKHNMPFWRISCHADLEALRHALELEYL
Target sequence (Q15475 whole entry, looked up): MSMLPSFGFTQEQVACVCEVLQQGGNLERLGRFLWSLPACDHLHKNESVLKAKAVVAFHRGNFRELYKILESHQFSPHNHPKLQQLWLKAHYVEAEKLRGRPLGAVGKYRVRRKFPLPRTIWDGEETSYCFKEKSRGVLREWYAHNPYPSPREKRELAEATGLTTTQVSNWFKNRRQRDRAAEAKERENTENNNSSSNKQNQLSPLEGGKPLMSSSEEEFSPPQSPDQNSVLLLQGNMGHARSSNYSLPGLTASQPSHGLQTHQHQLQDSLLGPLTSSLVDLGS
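Compounds are tested against tagged Six1 and Eya2 proteins bridged by glutathione donor and nickel acceptor beads; after a one-hour incubation at 37 °C without light, AlphaScreen emission is recorded.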
HP1b chromo inh = HP1-beta chromodomain-methylated histone interaction inhibition | AlphaScreen HP1-beta / biotin-H3K9me3 peptide binding | Potency, µM (doses to about 114 µM), inactives show at the highest dose activity change, negative = inhibition, hits mostly inhibitors | hit rate 0.56% among 390,000 | AID 540317; also: potency is read from the fitted curve at half-maximal effect; nearly all actives have a fitted effect of over 70% in size
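AlphaScreen: HP1-beta (50 nM) preformed 30 min with biotin-H3(1-18)K9me3 peptide (50 nM) in PBS pH 7.4, 0.01% Tween-20. Compound added for 30 min at RT, then streptavidin donor/nickel chelate acceptor beads (10 ug/mL) for 30 min.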
G9a inh = inhibitors of human histone lysine methyltransferase G9a | hit rate 8.8% among 350,000 | AID 504332 | Q96KQ7 | Potency, µM (titrated, usually from 102 µM), inactives show top-dose activity, negative = inhibition, hits mostly inhibitors | G9a H3K9 monomethylation, AlphaScreen, 2 h; also: potency is read from the fitted curve at half-maximal effect; % is scaled to controls: 0 for no effect and ±100 for the full control effect; nearly all actives have a fitted effect of over 75% in size
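Using a bead-based AlphaScreen, monomethylated H3K9 product from 2 h room-temperature reactions (G9a 20 nM, peptide 500 nM, SAM 20 uM) was detected with 0.5 ug/mL rabbit anti-H3K9me1 antibody.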
BAZ2B block = inhibitors of human BAZ2B bromodomain. AlphaScreen BAZ2B-H3K14Ac peptide displacement. Q9UIF8. Potency, µM (top dose mostly 114 µM), inactives show at the top dose activity change, negative = inhibition, most hits filed as inhibitors. hit rate 4.4% among 360,000. AID 504333; also: potency is read from the fitted curve at half-maximal effect; % is scaled to controls: 0 for no effect and ±100 for the full control effect; nearly all actives have a fitted effect of over 60% in size
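Inhibition is scored as reduced AlphaScreen emission. The BAZ2B/b-H3(5-23)K14Ac complex (50 nM each) in PBS pH 7.4, 0.01% Tween-20 meets compound (up to 110 uM) for 30 min at RT before bead addition.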
JMJD2A Tudor = blocks the human JMJD2A Tudor domain; AlphaScreen JMJD2A-Tudor / H3K4me3 peptide binding; Potency, µM (series often up to 114 µM), for inactives: at the highest dose activity change, negative = inhibition, usual class: inhibitors; hit rate 4.4% among 390,000; also: potency is read from the fitted curve at half-maximal effect; % is scaled to controls: 0 for no effect and ±100 for the full control effect; nearly all actives have a fitted effect of over 50% in size
Starred values were filed as active, the others as inactive; ? = inconclusive; nt = no result shown; [ ] = remark or other dose. Unless noted, calls follow the shape of the dose curve; as a rule, active = well fitted inhibition curve with a large enough effect; inconclusive = small, poorly fitted or top-dose-only effect; inactive = no such curve, though single readings can be large or run the other way.

SMILES	CtBP-E1A blk	Six1-Eya2 inh	HP1b chromo inh	G9a inh	BAZ2B block	JMJD2A Tudor
CNC(=O)c1cccc(-n2c(C)nc3cccnc32)c1C	nt	nt	40%	4%[59 µM]	0%	7%
CCc1nnc(NC(=O)c2cc(OC)c(OC)cc2[N+](=O)[O-])s1	7	-1	37%	nt	0%	11%[57.1 µM]
CCCCCCCCN1C(=O)[C@H](CC(=O)NCCCOCCCC)C[C@@]2(C(=O)OCC)CCCC=C12	6	-5	nt	nt	nt	nt
CCOC(=O)CCc1c(C)nc(SCCN2CCCC2)c(C#N)c1C	0	-2	51%	40µM*	-18%	-9%[57.1 µM]
CCOc1cc(CNCc2ccccn2)ccc1OCC(=O)NC1CCCCC1	-29	?	1%	3%[12.7 µM]	79µM*	56µM*
CSc1ccc(CCNC(=O)C2CCN(c3ncnc4c3nc3n4CCCCC3)CC2)cc1	nt	nt	-10%	-4%[59 µM]	-11%	-26%
CC(C)=NNC(=O)CN1C(=O)NC2NC(=O)NC21 (centres undefined)	4	1	16%	79µM*	5%	-6%
O=C(c1ccc(Cl)c(Cl)c1)N1CCN(c2ccccn2)CC1	-6	-12	38%	nt	0%	-1%
O=C(N/N=C/c1cccc(O)c1)c1ccc2c(c1)OCCO2	nt	2	35%	17%	-4%	-11%
Cn1nnnc1Sc1ncnc2scc(-c3cccc([N+](=O)[O-])c3)c12	nt	nt	nt	nt	nt	-27%
C=CCN(CC=C)c1cnn(-c2nc3ccccc3[nH]2)c(=O)c1Cl	1	-4	33%	?	?	-21%
CC(C)(C)c1ccccc1OCCCCCNCCO	1	6	?	?	?	3.2µM*
CCCCCOC(=O)CSc1nc2c(c(=O)[nH]c(=O)n2C)n1CCc1ccccc1	7	-3	-15%	13µM*	-6%	8%
COc1ccc(OC)c(NC(=O)CCn2cccc2)c1	1	-13	-16%	?	50µM*	-30%
O=c1c(-c2cc(F)cc(F)c2)nc2cnc(N3CCNCC3)nc2n1CCc1ccccc1	nt	nt	nt	-1%[12.7 µM]	nt	nt
CN(NC(=O)CN1C(=O)c2ccccc2C1=O)C1=NS(=O)(=O)c2ccccc21	-2	4	27%	79µM*	-12%	-10%
O=C(COC(=O)c1cncc(Br)c1)Nc1ccc(N2CCCCC2)cc1	nt	-12	4%	?	?	?
Cc1nc(-c2ccc(NS(=O)(=O)c3ccccc3)cc2)cs1	nt	-4	13%	-31%	-8%	-6%
COc1ccc(Nc2ncnc3c2cnn3-c2ccc(C)cc2C)cc1	nt	nt	19%	6%[59 µM]	-14%	-29%
Cc1cccc(NC2=C(NCCO)C(=O)c3ccccc3C2=O)c1	-24	-67*	20µM*	32µM*	20µM*	56µM*
COc1ccc(NC(=O)CCS(=O)(=O)c2cc3c(cc2C)NC(=O)CO3)cc1Cl	nt	nt	61%	-2%[59 µM]	-15%	-27%
CC(=O)N(/N=C1\Sc2ccccc2C1=O)c1cccc(C)c1	-25	-28	-16%	?	40µM*	-34%
FC(c1nc2ccccc2[nH]1)C(F)(F)F (centres undefined)	-8	6	34%	31%	-17%	-12%
c1ccc(NCc2nc3ccccc3n2CCOc2ccccc2)cc1	1	-1	-6%	?	?	-32%
CCC(C)NC(=O)c1c(N)n(/N=C/c2cccnc2)c2nc3ccccc3nc12 (centres undefined)	-10	-1	50%	56%	11%	9%
SMILES	CtBP-E1A blk	Six1-Eya2 inh	HP1b chromo inh	G9a inh	BAZ2B block	JMJD2A Tudor
COC(=O)c1ccc(Cl)cc1NC(=O)N1CC2CCCN2c2ccccc21 (centres undefined)	nt	nt	3%	8.9µM*	?	?
O=C(CSc1ccc(-c2ccco2)nn1)NCCc1ccccc1	1	-1	51%	35µM*	-6%	-16%
CC(=O)NCCc1ccc(O)c(O)c1	nt	nt	nt	2µM*	nt	nt
O=C(C1CC1)N1CCN(c2nc3c(F)cc(F)cc3s2)CC1	nt	nt	24%	23%[59 µM]	-1%	-10%
COc1cc(CNCc2ccccn2)ccc1OCc1ccc(Cl)c(Cl)c1	?	-19	14%	50µM*	?	?
Cc1ccc2nc(SC(Cc3cc(Cl)ccc3Cl)C(=O)O)[nH]c2c1 (centres undefined)	nt	nt	-8%	5%[59 µM]	-4%	-5%
CCCOc1ccc(-c2nn(-c3ccccc3)cc2/C=C2\SC(N)=NC2=O)cc1C	5	-3	16%	24%[59 µM]	-6%	-27%
CCOc1ccc(C(=O)Nc2cc3c(cc2N2CCCC2)n(C)c(=O)c(=O)n3C)cc1OCC	nt	nt	25%	?	-33%	-12%
CCSc1ncc(Cl)c(C(=O)Nc2ccc(S(=O)(=O)N(C)c3ccccc3)cc2)n1	nt	nt	18%	-21%[59 µM]	-16%	-28%
Cc1cc(C)n(CC(O)Cn2c(C)c(C)c3ccccc32)n1 (centres undefined)	-12	-10	?	13µM*	35µM*	3.5µM*
COc1ccc(NCc2nc3ccccc3n2CCOc2ccccc2)cc1	-20	?	-67%	32µM*	18µM*	40µM*
Nc1cc2c(cc1C(=O)c1ccccc1)OCCO2	-16	-22	-34%	nt	40µM*	?
CCN(CC)S(=O)(=O)c1ccc2c(c1)[nH]c(=S)n2CC	2	-2	-4%	7.9µM*	nt	-16%
COc1ccc(CN2CCCCCC2)cc1	3	-5	24%	nt	-1%	1µM*
Cc1ccc(-c2nn3c(=O)cc(CN4CCN(C(=O)Nc5cc(Cl)ccc5C)CC4)nc3s2)cc1	nt	nt	17%[57 µM]	5%[59 µM]	12%	-15%
CNC(=S)N(Cc1ccco1)Cc1cc2cc3c(cc2[nH]c1=O)OCCO3	-1	-5	-10%	79µM*	-26%	-28%
O=C1CC[C@@H]2C[C@@]3(C[C@@H]4CCN1[C@H]24)Nc1cc([N+](=O)[O-])ccc1NC3=NCc1ccccc1	-30	-10	8%	nt	nt	?
O=C(O)c1oc2ccccc2c1-n1cccc1	-5	1	-4%	?	4%	79µM*
CCOC(=O)c1c(-c2ccc(C)cc2)csc1NC(=O)C1CCCO1 (centres undefined)	0	5	66%	-1%[59 µM]	5%	26%
COc1ccc(CC(=O)NCc2nnc(SCCOc3ccccc3)n2C)cc1	-8	-16	21%	-3%[12.7 µM]	-4%	-16%
Cc1cc(=O)n2c3c(sc2n1)C(=O)N(Cc1ccccc1)C3=O	nt	nt	nt	6.3µM*	-2%	nt
COc1ccc(NS(=O)(=O)c2cccs2)cn1	-11	0	44%	3%	-10%	-4%
